Results: PubChem BioAssay AID720580 (National Center for Advancing Translational Sciences (NCATS), 2013)
Values joined by “and” are separate entries in the source; they are usually repeats but may differ in a detail not shown here. Equal entries are not always repeated. Hit rate of the full screen: of about 330,000 compounds, about 1,500 (0.45%) were called active. Inconclusive results (about 6%) are left out. This is one part of a sample in which actives are shown more often than they occur. Calls come from the whole dose curve; tested in A549 cells. The source holds several records for some structures; these can differ, active in one and inactive in another.

Experiment: qHTS for Stage-Specific Inhibitors of Vaccinia Orthopoxvirus: Venus Reporter Primary qHTS; note: nearly all actives have a fitted effect of over 30% in size
Conditions: Vaccinia virus Venus reporter expression, fluorescence; series mostly up to 36.5 µM; activity change, negative = inhibition: at the top concentration
% is set by controls: 0 for no effect and ±100 for the full control effect; potency is the fitted concentration of half-maximal effect.

| SMILES | activity change, negative = inhibition | Potency |
| --- | --- | --- |
| CCCCCn1nnnc1C1c2ccccc2C(=O)N1Cc1ccco1 (stereo not given) | 0.846% (inactive) |  |
| COC(=O)NC1(C(F)(F)F)NC(=O)N(C2CCCCC2)C1=O (stereo not given) | -9.65% (inactive) |  |
| CN(Cc1cn(Cc2ccc(C(F)(F)F)cc2)nn1)C1CN(Cc2cn(Cc3ccc(C(F)(F)F)cc3)nn2)S(=O)(=O)C1 (stereo not given) | -28% (inactive) |  |
| NC(=S)N/N=C/c1coc2cc(Cl)ccc2c1=O | -2.91% (inactive) |  |
| COc1ccc(C(O)C(O)(C(=O)OC(C)C)c2ccc(C)cc2)cc1 (stereo not given) | -12.4% (inactive) |  |
| Brc1ccc2ncnc(NCc3cccnc3)c2c1 | -18.1% (inactive) |  |
| CN1CC[C@H](c2c(O)cc(O)c3c(=O)cc(-c4ccccc4Cl)oc23)[C@H](O)C1 |  | 0.0794 µM (active) |
| COc1ccc(-c2ccc(C(=O)NCCN3CCOCC3)c3occc23)c(C)c1 | -23.2% (inactive) |  |
| COc1cc2nc(N3CCCN(C)CC3)nc(NC3CC3)c2cc1OC | -26.8% (inactive) |  |
| CC(C)CNc1ncnc2c1cnn2Cc1ccc(Cl)cc1 | -9.44% (inactive) |  |
| CCOC(=O)c1ccn(S(=O)(=O)c2ccc(C)cc2)c1-c1ccccc1 | -2.99% (inactive) |  |
| CCN1CCC(O)(/C=C/c2ccc(C)cc2)C(C(=O)/C=C/c2ccc(C)cc2)C1 (stereo not given) |  | 17.8 µM (active) |
| COc1ccc(NS(=O)(=O)c2ccc3oc(SCC(N)=O)nc3c2)cc1 |  | 4.47 µM (active) |
| Cc1cc(/C=C2/SC(=O)N(CC(=O)N3CCCC3)C2=O)ccc1N1CCOCC1 | -17.6% (inactive) |  |
| CSc1nc(-c2ccccc2)nc(C(Cl)Cl)n1 |  | 10 µM (active) |
| C=C(C)C(=O)O[C@H]1C/C(C)=C\C(=O)/C=C(\C)[C@H](O)[C@@H]2OC(=O)C(=C)[C@@H]21 |  | 10 µM (active) |
| COC(=O)C1(C(=O)OC)C[C@H](c2ccccc2)N(Cc2ccccc2OC)[C@@H]1c1ccccc1 | -4.94% (inactive) |  |
| NC(c1ccccc1)c1csc(NC(=O)Nc2cccc(C(F)(F)F)c2)n1 (stereo not given) |  | 11.2 µM (active) |
| Nc1ncn(C2OC(CO)C(O)C2O)c(=O)n1 (stereo not given) |  | 10 µM (active) |
| COc1cc(/C=C2\Oc3ccc(C#Cc4ccc(O)cc4)cc3C2=O)cc(OC)c1 |  | 8.91 µM (active) |
| CC(=O)Nc1ccc(-c2csc(NC=C3C(=O)OC(C)(C)OC3=O)n2)cc1 |  | 4.47 µM (active) |
| C[C@]12CC[C@H](O)C[C@H]1CC[C@@H]1C2CC[C@]2(C)[C@@H](C3=CC(=O)OC3)[C@@H](O)C[C@]12O (stereo not given in full) |  | 3.16 µM (active) |
| CCCCOc1ccc(C(=O)NO)cc1 | -14.6% (inactive) |  |
| COc1ccc(C(NC(=O)C2CCN(CCCc3ccccc3)CC2)c2cccs2)cc1 (stereo not given) | -17.3% (inactive) |  |

| SMILES | activity change, negative = inhibition | Potency |
| --- | --- | --- |
| C#CCOCCOCCOCCNc1nc(N2CCN(C(=O)CCCCCCCCCCNC(=O)Cn3cc(CCCCCN)nn3)CC2)nc(N2CCN(C(=O)CCCCCCCCCCNC(=O)[C@H](CO)n3cc(CCCSC)nn3)CC2)n1 |  | 10 µM (active) |
| N#Cc1c(Cl)c(Cl)c(Cl)c(C#N)c1Cl |  | inactive and 14.1 µM (active) |
| COc1ccc(CCNC(=O)CCc2ccccc2O)cc1OC | 3.53% (inactive) |  |
| C[C@@]12CCC3C(CC[C@@H]4CC(O)CC[C@@]34C)C1CCC2O (stereo not given in full) | 0% (inactive) |  |
| Cc1ccc(Cc2c(-c3ccco3)nc3ccc(Cl)cn23)cc1 | 4.2% (inactive) |  |
| Cc1nc2c(OCc3ccc(Cl)cc3)cccn2c1N(C)Cc1cccs1 | -19.4% (inactive) |  |
| COc1ccccc1Cc1c(-c2ccc(Cl)cc2)nc2c3ccccc3ccn12 | -4.99% (inactive) |  |
| CCc1oc(-c2ccc(OC)cc2)c(C(=O)OCCCCCO)c1C(C)OCCO (stereo not given) | 3.76% (inactive) |  |
| COc1ccc(C(C)(NC(C)=O)c2nc(-c3ccc(S(C)(=O)=O)cc3)cs2)cc1 (stereo not given) | 8.43% (inactive) |  |
| O=S(=O)(Nc1n[nH]c(C(F)(F)F)n1)c1ccccc1 | -0.63% (inactive) |  |
| COc1cc2c(cc1OC)CN(CC(=O)Nc1ccc(F)cc1)CC2 | -9.04% (inactive) |  |
| CN(C)c1ccc(/C=N\Nc2ccc([N+](=O)[O-])cc2[N+](=O)[O-])cc1Cl | -16.2% (inactive) |  |
| COc1ccc(C(C)(O)c2nc(-c3ccc(C)c(C)c3)cs2)cc1 (stereo not given) | -24.7% (inactive) |  |
| C/C=C/NNC(=O)Cc1ccc(OC)cc1 |  | 10 µM (active) |
| CN(C)c1ccc(/C=C/c2sc3ccccc3[n+]2C)cc1 | 66.9% (inactive) |  |
| S=C(NCc1cccnc1)Nc1ccc(Cl)cc1Cl | -2.92% (inactive) |  |
| COC(=O)C1=CN(c2c(C)cc(C)cc2C)C(N)=C(C#N)C1c1cccc(F)c1 (stereo not given) | -25.6% (inactive) |  |
| CN(CC(=O)O)C(=O)c1ccccc1 | -1.7% (inactive) |  |
| S=C(c1ccccc1)N1CCCC1 | -10.5% (inactive) |  |
| COc1ccc(-c2csc(C(O)c3cccc(Cl)c3)n2)cn1 (stereo not given) | -10.5% (inactive) |  |
| O=C1Nc2ccccc2NC(c2ccc3c(c2)OCO3)=C1N(Cc1ccc(F)cc1)C(=O)c1ccco1 | 8.77% (inactive) |  |
| Cc1ccc(C(=O)Nc2nc3ccc(Cl)cc3s2)o1 | -7.19% [at 7.34 µM] (inactive) |  |
| CCC(CC)C(=O)N1CCc2cc(OC)c(OC)cc2C1COc1ccc(F)cc1 (stereo not given) | -6.92% (inactive) |  |
| CC(C)C[C@H]1CN([C@@H](Cc2ccccc2)CN2CCC[C@@H]2CN2C(=O)C(=O)NC[C@@H]2Cc2ccc(O)cc2)C(=O)C(=O)N1CCc1ccccc1 | -8.63% (inactive) |  |

| SMILES | activity change, negative = inhibition | Potency |
| --- | --- | --- |
| O=S1(=O)CC(N2CCN(Cc3ccccc3F)CC2)CN1Cc1cn(Cc2cccc(C(F)(F)F)c2)nn1 (stereo not given) | -5.88% (inactive) |  |
| COc1ccc(C(=O)c2c3ccc([N+](=O)[O-])cc3[n+]([O-])n2CCCN)cc1 |  | 10 µM (active) |
| COc1ccc(OC)c(Cc2cnc3nc(N)nc(N)c3c2C)c1 |  | 1.12 µM (active) |
| COc1ccc(OC)c(NC(=O)c2sc3nc(C)cc(C)c3c2N)c1 | -20.7% (inactive) |  |
| O=C(NC1(C(F)(F)F)NC(=O)N(C2CCCCC2)C1=O)c1ccco1 (stereo not given) | -16.3% (inactive) |  |
| O=C(Nc1ccccc1Cl)O/N=C(/c1ccccc1)c1ccccn1 | -8.43% (inactive) |  |
| COc1cc(C#Cc2ccc3cc(CCCO)oc(=O)c3c2)cc(OC)c1 | -27.7% (inactive) |  |
| O=C(Nc1ccc(C(=O)N2CCOCC2)cc1)Nc1cccc(C(F)(F)F)c1 | -15.9% (inactive) |  |
| CC(C)OC(=O)c1ccc(COc2ccc3ccc(=O)oc3c2)o1 | -3.73% (inactive) |  |
| COc1ccc(C(C)C)cc1-c1ccc2nncn2c1 | -10.8% (inactive) |  |
| COc1cccc(-c2nc(Nc3ccncc3)c3ccccc3n2)c1 | 19.3% (inactive) |  |
| CCCc1c(-c2ccccc2F)ncn1Cc1ccccc1OC | -12.8% (inactive) |  |
| Cc1cnc(CNc2nc(-c3cccnc3)nc3ccccc23)cn1 | 0% (inactive) |  |
| O=C(Cc1ccc2c(c1)CCCC2)Nc1ccccc1Cl | -2.79% (inactive) |  |
| Cc1cccc(-n2c(C)cc(/C=N/NC(N)=S)c2C)c1 | -19.7% (inactive) |  |
| CCOc1ccc(NC(=O)CSc2nnc3c(n2)[nH]c2ccc(S(=O)(=O)N4CCOCC4)cc23)cc1 | -23.5% (inactive) |  |
| COc1ccc(-c2coc3c(C(=O)NC(C)C)cccc23)c(C)c1 | -4.73% (inactive) |  |
| SCc1nc2ccc(Cl)cc2[nH]1 | -13.3% (inactive) |  |
| CCOc1ccc(-c2cc(C(=O)N/N=C/c3ccc(O)cc3)c3ccccc3n2)cc1 | 0% (inactive) |  |
| CCOc1cc(C=NNC(=O)CCCC(=O)NN=Cc2ccc(O)c(OCC)c2)ccc1O | 4.08% (inactive) |  |
| COc1ccc2c(C(=O)c3ccc(C)cc3)n(CCC(N)=O)[n+]([O-])c2c1 | -5.46% (inactive) |  |
| Cc1ccc(-c2nc(=N)sn2Cc2ccccc2)cc1 | -10.9% (inactive) |  |
| COc1ccc(OC)c(Cc2nnc(CCC(=O)NC3CCCC3)o2)c1 | -24.9% (inactive) |  |
| O=C(c1cnn2c1NC(=C1CC1)C=C2C(F)F)N1CCc2ccccc2C1 | -21.9% (inactive) |  |

| SMILES | activity change, negative = inhibition | Potency |
| --- | --- | --- |
| N#Cc1ccc(C(C(=O)NCc2ccccc2)n2c(=O)c(-c3ccco3)nc3ccccc32)cc1 (stereo not given) | -0.43% (inactive) |  |
| Clc1ccc(Cn2ncc3c(NCc4cccnc4)ncnc32)cc1 |  | 8.91 µM (active) |
| CC(=O)c1ccc(Nc2nc(C(N)c3ccccc3)cs2)cc1 (stereo not given) | -10.3% (inactive) |  |
| CCOc1ccc2nc(N3CCCN(CCCn4cccn4)CC3)nc(C)c2c1 | -19.6% (inactive) |  |
| CCCc1nc2sc3c(c2c(=O)n1NC(=O)CCCl)CCCC3 |  | 7.94 µM (active) |
| CCC(C)CN1C(=O)CSCC1(C)C(=O)NCc1ccccc1 (stereo not given) | -10.8% (inactive) |  |
| CCOC(=O)[C@]12CCC=C1N(Cc1cccc3ccccc13)C(=O)[C@H](CC(=O)NCc1cccc(C(F)(F)F)c1)C2 | -28.4% (inactive) |  |
| Cc1ccc(C(=O)O)cc1NC(=O)c1ccc(Cn2nc(C)c(Cl)c2C)o1 | -7.79% (inactive) |  |
| Cc1c(Cl)c([N+](=O)[O-])nn1CCCC(=O)Nc1cc(Cl)ccc1Cl | -17.6% (inactive) |  |
| COc1ccc(OC)c(NC(=O)C2(C)CCN2C(=O)Cc2ccccc2)c1 (stereo not given) | -2.79% (inactive) |  |
| CN(C)CCNC(=O)c1ccc(Cl)c2cc3ccccc3nc12 |  | 4.47 µM (active) |
| CCOC(=O)C1C(C)C(C(C)(C)C)N(S(=O)(=O)c2ccc(C)cc2)C1c1ccccc1 (stereo not given) | -24.5% (inactive) |  |
| CNC(=O)c1cccc2nc3ccccc3nc12 |  | 6.31 µM (active) |
| OCC(O)C(O)C(O)C(O)C=Nc1ccc(/C=C/c2ccnc3ccccc23)cc1 (stereo not given) | 2.54% (inactive) |  |
| CS(=O)c1ccc(/C=C2\C=Cc3ccccc32)cc1 (stereo not given) | 3.52% (inactive) |  |
| O=C(CCC(=O)N/N=C/c1ccc(Br)o1)N/N=C/c1ccc(Br)o1 | -3.51% (inactive) |  |
| CC(=O)c1ccc(-c2cnc3c(NC=O)cc(-c4cccc(NS(C)(=O)=O)c4)cn23)cc1 |  | 11.2 µM (active) |
| CC(C)C[C@H](NC(=O)Nc1cccc(C(F)(F)F)c1)C(=O)O | -0.745% (inactive) |  |
| CCOc1ccc(/C=N\NC(=O)c2c(C)nc3cc(C)ccn23)cc1 | -16.5% (inactive) |  |
| COc1ccc(Cc2nnc(N/N=C/c3ccccc3O)[nH]c2=O)cc1OC |  | 1.26 µM (active) |
| COc1ccc(Cc2nnc(SCC(=O)c3cccc([N+](=O)[O-])c3)n2C)cc1 | -7.6% (inactive) |  |
| Cc1noc(C)c1COc1ccc2ccc(=O)oc2c1 | -14.6% (inactive) |  |
| COc1ccc(C(=O)NCc2nnc(SCC(=O)NC3=NCCS3)n2C)cc1 | 1.83% (inactive) |  |
